# TGFb inhibitor: TGF-b pathway inhibition; HepG2 CAGA-GFP TGF-b/SMAD3 reporter, GFP fluorescence, 18 h; TGF-beta stimulated, 500 pg/mL final; Potency, µM (top dose mostly 46.1 µM), usual class: inhibitors; 1.2% of 410,000 active; AID 588855; further: nearly all actives have a fitted effect of over 65% in size
#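 Per well, imaged GFP fluorescence of HEPG2 CAGA-GFP cells gives the signal; cells get compound, then TGF-beta (500 pg/mL final), 18 h at 37 degrees C; %Activity versus -TGF-beta and +DMSO controls.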
# ATXN2 expr inh: inhibitors of ATXN2 expression; Potency, µM (top dose mostly 57 µM), usual class: inhibitors; AID 1745845; HEK-293 ATXN2-luciferase reporter, luminescence, 24 h; 0.72% of 360,000 active; further: nearly all actives have a fitted effect of over 55% in size
#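 qHTS (up to 57 uM final) was run with 24 h compound exposure of reporter cells at 37 °C. Each well was multiplexed: SteadyGlo luminescence measured ATXN2-luciferase expression after a fluorogenic Gly-Phe-AFC viability readout (25 uM final).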
# DRD3 antagonist: blocks the human D3 dopamine receptor; D3R cells, DiscoveRx beta-arrestin luminescence, antagonist mode; stronger effect = lower value; 2.5% of 360,000 active; P35462; max response, negative = inhibition, %; in the data active means max response below about -50%; inconclusive means no clear call, values can overlap the other calls
# Target sequence (P35462 whole entry, looked up): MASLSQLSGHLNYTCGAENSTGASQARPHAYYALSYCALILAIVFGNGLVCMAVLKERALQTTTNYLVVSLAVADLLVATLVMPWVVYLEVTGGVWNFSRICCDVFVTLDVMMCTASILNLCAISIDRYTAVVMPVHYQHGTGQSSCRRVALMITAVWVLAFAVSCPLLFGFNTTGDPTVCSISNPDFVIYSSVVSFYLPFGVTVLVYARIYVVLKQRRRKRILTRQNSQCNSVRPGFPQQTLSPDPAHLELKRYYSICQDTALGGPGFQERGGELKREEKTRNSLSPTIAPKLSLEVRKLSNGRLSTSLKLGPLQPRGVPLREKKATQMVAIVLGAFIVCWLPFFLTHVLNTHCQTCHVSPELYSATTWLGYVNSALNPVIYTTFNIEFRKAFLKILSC
#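 Cells plated overnight at 1500 cells/well, then exposed to library compounds with dopamine controls for 90 minutes at 37 degrees C. DiscoveRx reagent added for 30–60 minutes at room temperature; luminescence read, quantitative HTS format.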
# ATXN viability: reduces viability in counter-screen for ATXN expression inhibitors. S2 cells (HEK-293 line with an ATXN2-luciferase reporter) viability, CellTiter-Fluor protease fluorescence, 24 h. Potency, µM (top dose mostly 56.7 µM), actives largely listed as cytotoxic. 0.49% of 400,000 active. AID 651635; further: nearly all actives have a fitted effect of over 40% in size
# HepG2 tox: HepG2 cytotoxicity, counter-screen for TGF-b inhibitors; HepG2 CAGA-GFP viability, ATP luminescence, 18 h; AID 588856; 0.76% of 410,000 active; Potency, µM (series often up to 46.1 µM), hits mostly cytotoxic
#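 CellTiter-Glo luminescence gave cytotoxicity after 18 hours at 37 degrees C. The cells were HepG2 CAGA-GFP in 1% FBS DMEM, stimulated with 500 pg/mL TGF-beta after compound addition. %Activity was normalised to no-cell wells (complete cell-killing) and DMSO (no toxicity), and curves were fitted and classified.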
# D3 ag: activates the human D3 dopamine receptor; D3R DiscoveRx beta-arrestin cells, luminescence, 90 min; max activation, %; 0.58% of 410,000 active; AID 652048; in the data active means max activation above about 30%
#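 Cells at 1500/well, incubated overnight, then treated with pinned compounds (dopamine as control) for 90 min at 37 degrees C. DiscoveRx reagent added for 30 - 60 minutes at room temperature; luminescence read.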
# A number is an active result; 0 = inactive; ? = inconclusive; - = no result given; ! = not active in a repeat. An excerpt weighted towards active compounds, which were near 4.7% of everything screened. Unless noted, the call rests on the fitted dose curve; in most records, active means well fitted curve in the direction sought with a large enough effect; inconclusive means small, poorly fitted or top-dose-only effect, or another doubt; inactive means no such curve, though single readings can be large; an effect the other way counts as inactive or inconclusive.
SMILES,TGFb inhibitor,ATXN2 expr inh,DRD3 antagonist,ATXN viability,HepG2 tox,D3 ag
CCN1CCN(C(=O)c2cc3sccc3n2CC(=O)c2ccccc2)CC1,0,0,-56.1,0,0,0
CC1CCN(C(=O)CCC(=O)N2CC(C)Oc3ccccc32)CC1 (centres undefined),0,0,0,0,0,0
Cc1ccc(NS(=O)(=O)c2cc([N+](=O)[O-])ccc2NNC(=S)Nc2cc(C)ccc2C)c(C)c1,?,20µM,0,16µM,0,0
O=C(NCC1CCCO1)C1CCCN(S(=O)(=O)c2ccc(Cl)cc2)C1 (centres undefined),0,0,0,0,0,34
COc1ccc(NC(=O)/C(Cl)=C(/Cl)S(=O)Cc2ccc(Cl)cc2)cn1 (centres undefined),2.2µM,2.5µM,-116,2.8µM,2.5µM,0
CC(C)NCCOc1cccc(Br)c1,0,0,-74.8,0,0,0
COc1cc(OC)c(S(=O)(=O)Nc2ccc(C)cn2)cc1NC(C)=O,0,0,0,0,10µM,0
Cc1ccc(CNCC(O)(c2ccccc2)c2ccc(Cl)cc2)cc1 (centres undefined),?,?,0,?,0,0
COc1cc(/C=C/C(=O)O[C@H]2CC[C@]34C[C@]35CC[C@]3(C)[C@@H]([C@H](C)CCC=C(C)C)CC[C@@]3(C)[C@@H]5CC[C@H]4C2(C)C)ccc1O,-,0,-,0,-,0
O=C(NC(=S)NCc1ccccc1)c1ccccc1F,0,-,0,-,0,0
CCOc1cc(CNCCCN2CCOCC2)cc(Cl)c1OCC(=O)NC(C)(C)C,0,0,0,?,0,0
O=C(CN1C(=O)COc2ccccc21)NCCN1CCOCC1,0,0,0,0,0,0
CCCCN(CCCC)C(=S)[S-].CCCCN(CCCC)C(=S)[S-].[Zn+2],-,-,-,8.9µM,-,0
Cc1cc2c(NCCc3ccccc3)ncnc2s1,0,0,0,0,0,0
CN1/C(=C\C=N\O)C(C)(C)c2ccccc21,0,0,0,0,0,0
Cc1ccc(N(CC(O)Cn2c3ccccc3c3ccccc32)S(C)(=O)=O)c(C)c1 (centres undefined),?,0,0,0,0,0
CCCCNc1c(-c2ccc(-c3cccc(Cl)c3)cc2)nc2ccccn12,?,0,0,0,0,63.0
CCNC(=O)C1(C)CCN1CCC(=O)c1ccc(Br)cc1 (centres undefined),0,0,0,0,0,73.0
CCOC(=O)c1ccccc1NC(=O)CSc1nnc(CC)n2c1cc1occc12,0,-,-,-,0,0
CCN1CCN(Cc2ccc(NC(=O)c3cc(NC(=O)c4cncc(-c5cccs5)c4)cc(OC)c3)cc2C(F)(F)F)CC1,14.1µM,25.1µM!,0,35.5µM,14.1µM!,0
CC(=O)c1cc(C)ccc1OC(=O)CCN1C(=O)C2C3c4ccccc4C(c4ccccc43)C2C1=O (centres undefined),0,0,0,0,0,38
O=c1[nH]ncc2c3ccccc3n(Cc3ccccc3)c12,0,0,0,0,0,0
Cn1c(=O)oc2cc(S(=O)(=O)N3CCC(C(=O)N4CCN(c5ccc(Cl)cc5)CC4)CC3)ccc21,0,0,-,0,0,0
O=C(CN1C(=O)COc2ccccc21)NCCN1CCC(Cc2ccccc2)CC1,0,0,-57,0,0,0
Cc1cccc(N2CCN(C(=O)CNC(=O)C3CCCCC3)CC2)c1C,0,0,0,0,0,0
SMILES,TGFb inhibitor,ATXN2 expr inh,DRD3 antagonist,ATXN viability,HepG2 tox,D3 ag
CCOc1ccc(CC(=O)Nc2c(C(=O)c3ccc(C)cc3)oc3ccccc23)cc1OCC,0,0,-,0,0,0
O=C(CC(O)(c1ccccc1)C(F)(F)C(F)F)c1cccs1 (centres undefined),0,0,0,0,0,0
COc1ccc(/C(C)=N/NC(=O)Cn2nc([N+](=O)[O-])cc2C)cc1,0,0,0,0,0,51
COCCn1nnnc1SCC(=O)c1ccc(F)cc1,0,0,-67,0,0,0
COCCN=C1NN=C(c2cc(C)n(CC3CCCO3)c2C)CS1 (centres undefined),0,0,0,0,0,0
CCOc1ccc(NC(=O)COC(=O)c2ccccc2OCC(=O)N(C)C)cc1,0,-,-,-,0,-
Oc1ccc(F)cc1-c1cc(-c2ccc3c(c2)OCCO3)n[nH]1,?,0,-53,0,0,0
O=C(O)c1cc(N/N=C/c2ccc3c(c2)OCCO3)ccc1Cl,0,4.5µM,0,0,0,0
CC(C)c1ccc(C2Sc3ccccc3NC3=C2C(=O)c2ccccc23)cc1 (centres undefined),-,-,-,-,0,0
O=C(CN1CCC(n2nnc3cc(F)ccc32)CC1)NC1CC1,0,0,-57,0,0,0
CCCCCCSc1cccc(-c2nc3ccc(Cl)cn3c2NCCCC)c1,0,0,0,0,0,33.4!
CC(C)CCN(N=O)[C@@H](Cc1ccccc1)CN(N=O)[C@@H](Cc1ccccc1)CN(C)N=O,0,0,0,0,0,0
CCCCCCCCCC[n+]1cccc(Br)c1,?,-,-,-,0,-
O=S(=O)(c1ccccc1)c1nc(-c2cccs2)oc1SCc1ccccc1Cl,0,0,-,?,0,0
O=C(Cn1c(SCC(=O)Nc2ccc(F)cc2)nc2ccccc21)NCc1ccc(F)cc1,0,0,-,?,0,0
CCCNC(=O)CCSc1nc(-c2ccc3c(c2)OCO3)cc(C(F)(F)F)n1,0,0,-,0,0,0
Cc1cc(N2C3CCC2CC(O)(c2ccc(F)cc2)C3)nc(-c2ccccc2)n1 (centres undefined),?,?,-60,0,0,0
COc1ccc(OC)c(NC(=O)c2cccc(N3C(=O)C4C5C=CC(C6CC56)C4C3=O)c2)c1 (centres undefined),?,-,0,14µM,0,0
Cc1ccc(-c2ccc(/C=C(\C#N)C(N)=S)n2C)cc1,0,0,0,0,0,0
CCOc1ccc(-c2cn3c(n2)sc2cc(C(=O)NCCCN(CC)CC)ccc23)cc1,?,8.9µM,-,13µM,10µM,0
CCc1nc2ccc(C(=O)NC3CCN(Cc4ccccc4)CC3)cn2c1N(CC)Cc1cccc(Br)c1,?,?,-78,?,0,0
Cc1ccc(Cn2c(C(=O)O)c(CNC3CCCCC3)c3ccc(C)cc32)cc1,0,0,-,0,0,0
Cc1ccc(-n2nc3c(N4CCC(C(=O)NCc5ccccc5C)CC4)nnc(C)c3c2C)cc1,17.8µM,?,0,?,0,0
Cc1cc(OCCCCCNCCO)cc(C)c1Cl,?,?,0,0,11.2µM,0

# Assay outcomes deposited in PubChem BioAssay by National Center for Advancing Translational Sciences (NCATS).
